PubChem BioAssay AID372 (MTDP, 2006)
In all, about 100,000 compounds went through this assay and about 770 (0.77%) were called active. Cut-off read from the data, not from the text of the source: active = inhibition above about 50%; inactive = the rest. What follows is part of a selection rich in actives, with near analogues and random picks from the rest.

target: Gag-Pol polyprotein (Human immunodeficiency virus type 1 group M subtype B (isolate HXB2)) (UniProt P04585); test: RNase H inhibition, HIV 1 Gag Pol polyprotein, FRET biochemical assay, screening (AID 372); details: HIV-1 RT RNase H, FRET RNA/DNA substrate fluorescence; at 10 µM; hits give high values

Row | Structure (SMILES) | inhibition
1 | Cc1cccc(-n2c(O)c(/C=C3\C=CC=N3)c(=O)[nH]c2=S)c1 | 11% (inactive)
2 | COc1ccc(Cl)cc1NC(=O)c1ccc(CN(c2ccccc2)S(C)(=O)=O)cc1 | 56% (active)
3 | CCOc1ccc(N2C(=O)CSC2=S)cc1 | 0% (inactive)
4 | CCc1nc(NC(=O)NS(=O)(=O)c2ccccc2C(=O)OC)nc(OC)n1 | 6% (inactive)
5 | COc1cc(-c2nc(-c3ccccc3)c(-c3cc([N+](=O)[O-])ccc3C)[nH]2)cc(OC)c1OC | 33% (inactive)
6 | Cc1ccc(N(CC(=O)NCc2cccnc2)S(=O)(=O)c2ccc(F)cc2)cc1 | 2% (inactive)
7 | O=C(COc1ccc(Cl)cc1)Nc1ccc2oc(-c3ccccc3)nc2c1 | 16% (inactive)
8 | O=C(c1ccc([N+](=O)[O-])cc1[N+](=O)[O-])N1CCN(C(c2ccccc2)c2ccccc2)CC1 | 2% (inactive)
9 | O=C1NC(=S)NC(=O)C1=Cc1ccc(OCc2cccc3ccccc23)c(Br)c1 | 54% (active)
10 | CCOC(=O)COc1c(Cl)cc(/C=C2\C(=O)NC(=O)N(c3ccc(F)cc3)C2=O)cc1Cl | 2% (inactive)
11 | Cc1ccc(N2NC(=O)/C(=C/c3ccc(-c4cc([N+](=O)[O-])ccc4C)o3)C2=O)cc1 | 13% (inactive)
12 | O=C(Nc1cccnc1)c1cccc(Cl)c1Cl | 5% (inactive)
13 | CC(C)(C)c1cc(/C=N/NC(=O)c2ccccc2O)cc(C(C)(C)C)c1O | 25% (inactive)
14 | O=C(COc1ccc(Cl)cc1Cl)Nc1ccc(-c2nc3ccccc3s2)c(O)c1 | 27% (inactive)
15 | O=C(NCCOc1cccc2ccccc12)Nc1cccc2ccccc12 | 51% (active)
16 | NC(=O)CSc1nc(-c2ccccc2)c(-c2ccccc2)o1 | 37% (inactive)
17 | COc1cc(/C=C2\SC(N)=NC2=O)cc(Br)c1OC(=O)c1cccc2ccccc12 | 35% (inactive)
18 | CC(=O)c1ccc(NC(=O)c2ccccc2Cl)cc1 | 2% (inactive)
19 | COc1ccc(C(=O)Nc2ccc(-c3nc4cc(C)c(C)cc4o3)cc2)cc1Cl | 51% (active)
20 | O=[N+]([O-])c1ccccc1S(=O)(=O)NCCSCc1ccc(Cl)cc1 | 50% (active)
21 | Cc1cccc(-c2nc3cc(NC(=O)Cc4ccccc4)ccc3o2)c1 | 12% (inactive)
22 | CC(=O)n1ccc(C(=O)Nc2ccc(Cl)c(Cl)c2)n1 | 2% (inactive)
23 | Cc1cc(C)cc(-n2c(C)cc(/C=N/NC(=O)c3cccnc3)c2C)c1 | 13% (inactive)
24 | Cc1cc([N+](=O)[O-])ccc1-c1ccc(/C=C2\C(=O)NC(=O)N(Cc3ccccc3)C2=O)o1 | 60% (active)
25 | COCCCNC(=O)CN(c1ccc(Cl)cc1)S(=O)(=O)c1ccccc1 | 0% (inactive)

Row | Structure (SMILES) | inhibition
26 | CS(=O)(=O)N(CC(O)Cn1c2ccccc2c2ccccc21)c1ccc(Br)cc1 (configuration not stated) | 1% (inactive)
27 | O=C(Nc1sc2c(c1C(=O)Nc1ccccc1)CCCCC2)c1ccc([N+](=O)[O-])cc1 | 27% (inactive)
28 | O=C(CSc1nc2ccccc2o1)c1ccc(-c2ccccc2)cc1 | 14% (inactive)
29 | O=C(COc1cc(O)c2c(=O)cc(-c3ccccc3)oc2c1)c1ccccc1 | 3% (inactive)
30 | O=C1NC(=Nc2cccc(Cl)c2Cl)S/C1=C\c1ccc(O)cc1 | 12% (inactive)
31 | O=C(CSc1nnc(-c2ccccc2)n1-c1ccccc1)N/N=C/C=C/c1ccccc1 | 15% (inactive)
32 | CCCC(C)C(=O)Nc1cccc(C)c1C (configuration not stated) | 10% (inactive)
33 | COc1ccc(C(=O)OCC(=O)c2ccc(Br)cc2)cc1OC | 16% (inactive)
34 | N=C1S/C(=C\c2ccc(N3CCOCC3)cc2)C(=O)N1c1ccc(Br)cc1 | 53% (active)
35 | CCOc1ccc(N(CC(=O)Nc2c(C)cccc2C)S(C)(=O)=O)cc1 | 18% (inactive)
36 | COC(=O)C1=C(C)N(C)C(=O)NC1c1ccccc1I (configuration not stated) | 5% (inactive)
37 | COc1ccc(CNC(=O)CN(Cc2ccccc2)S(=O)(=O)c2ccccc2)cc1 | 10% (inactive)
38 | Cc1c(C(=O)O)cccc1-n1c(C)ccc1C | 58% (active)
39 | Cc1ccc(C)n1-c1cc(C(=O)O)cc(C(=O)O)c1 | 2% (inactive)
40 | COCCCNc1ccc2c3c(nc(=O)n2C)-c2ccccc2C(=O)c13 | 50% (active)
41 | Cc1c(Cl)c(=O)oc2cc(OCc3ccc(Cl)cc3)ccc12 | 3% (inactive)
42 | COc1cc(C=C2C(=O)N(c3ccc(C)cc3)C(=S)N(c3ccc(C)cc3)C2=O)ccc1O | 0% (inactive)
43 | CC1=NN(c2nc(-c3ccc(Br)cc3)cs2)C(=O)/C1=C\c1ccc2c(c1)OCO2 | 40% (inactive)
44 | CS(=O)(=O)N(Cc1ccc(C(=O)Nc2cccc(C(F)(F)F)c2)cc1)c1ccccc1 | 58% (active)
45 | COC(=O)C1=C(C)N(C)C(=O)NC1c1cc2c(cc1[N+](=O)[O-])OCO2 (configuration not stated) | 3% (inactive)
46 | CC(C)C(NC(=O)CN(c1ccccc1F)S(C)(=O)=O)C(C)C | 11% (inactive)
47 | CC1=C(C)CC(C(=O)Nc2ccc(Br)cc2)C(C(=O)O)C1 (configuration not stated) | 8% (inactive)
48 | C=CCN1C(=O)/C(=C/c2cc([N+](=O)[O-])ccc2OC)SC1=S | 3% (inactive)
49 | Clc1ccccc1-c1nc(-c2cccnc2)no1 | 20% (inactive)
50 | O=[N+]([O-])c1ccc2c(c1)C(C#Cc1ccccc1)C1CCCCC1(N1CCOCC1)O2 (configuration not stated) | 57% (active)

Row | Structure (SMILES) | inhibition
51 | CC(C)(C)c1cc(CCC(=O)NCCNC(=O)C(=O)NCCNC(=O)CCc2cc(C(C)(C)C)c(O)c(C(C)(C)C)c2)cc(C(C)(C)C)c1O | 55% (active)
52 | Cc1cc(OCC(=O)OC(C)C)c2c(-c3ccccc3)cc(=O)oc2c1 | 20% (inactive)
53 | CCOC(=O)C1=C(C)N=c2s/c(=C\c3ccc(-c4ccc(Cl)cc4[N+](=O)[O-])o3)c(=O)n2C1c1ccc(OC)cc1 (configuration not stated) | 43% (inactive)
54 | O=c1[nH]c2ccccc2c(O)c1-c1ccccc1[N+](=O)[O-] | 1% (inactive)
55 | CCOC(=O)N1CCN(C(=O)c2ccc(N(Cc3ccc(Cl)cc3)S(C)(=O)=O)cc2)CC1 | 3% (inactive)
56 | Cc1ccc2nc(-c3ccc(NC(=O)CCc4ccccc4)cc3)sc2c1 | 5% (inactive)
57 | Cn1c(/C=C/c2ccc(Br)cc2)c([N+](=O)[O-])c(=O)n(C)c1=O | 6% (inactive)
58 | COc1ccc(N2C(=O)/C(=C\c3cc(OC)ccc3O)SC2=S)cc1 | 22% (inactive)
59 | Cc1ccc(N=C2NC(=O)/C(=C/c3ccccc3)S2)cc1 | 9% (inactive)
60 | O=C(Nc1nccs1)c1ccc(N2C(=O)c3cccc([N+](=O)[O-])c3C2=O)cc1 | 56% (active)
61 | COc1ccc(OCC(=O)Nc2ccc3oc(-c4cccc(I)c4)nc3c2)cc1 | 53% (active)
62 | COc1ccc(-c2csc(/C(C#N)=C\Nc3cccc(C)c3C)n2)cc1OC | 17% (inactive)
63 | Cc1cccc(N2C(=O)NC(=O)/C(=C\c3cccn3-c3ccccc3)C2=O)c1 | 22% (inactive)
64 | COC(=O)c1ccc(COc2ccc3c(c2)oc(=O)c2cc(OC)ccc23)cc1 | 59% (active)
65 | CC1=C(C(=O)OC2CCCCCC2)C(c2ccccc2I)NC(=O)N1C (configuration not stated) | 52% (active)
66 | COc1ccc(Cl)cc1S(=O)(=O)Oc1ccc(OCc2ccccc2)cc1 | 53% (active)
67 | COC(=O)C1=C(C)NC(=S)NC1c1cc(Br)ccc1OCc1ccccc1 (configuration not stated) | 11% (inactive)
68 | CC1(C)C(c2ccccc2)=NC(c2ccccc2F)=[N+]1[O-] | 0% (inactive)
69 | Nc1nnc(SCC(=O)Nc2ccccc2-c2ccccc2)s1 | 0% (inactive)
70 | O=S(=O)(Nc1cccc(I)c1)c1ccccc1 | 0% (inactive)
71 | Cc1cc2c(cc1Br)NC(=O)C2=O | 27% (inactive)
72 | Cc1ccc(N(CC(=O)NC2CCCCC2)S(=O)(=O)c2ccc(F)cc2)cc1 | 56% (active)
73 | OCCNCCCOc1cc(Cl)ccc1Cl | 8% (inactive)
74 | Cc1cc2ncn(S(=O)(=O)c3cc([N+](=O)[O-])ccc3Cl)c2cc1C | 57% (active)
75 | Cc1ccc(/C=C2\SC(=S)N(CCC(=O)Nc3cc(Cl)ccc3O)C2=O)cc1 | 10% (inactive)

Row | Structure (SMILES) | inhibition
76 | Cc1ccccc1N1C(=O)/C(=C\c2ccco2)C(=O)N(c2ccccc2)C1=S | 49% (inactive)
77 | COc1ccc(CC(=O)N/N=C/c2ccc(I)o2)cc1 | 0% (inactive)
78 | O=C(N/N=C\c1ccc[nH]1)c1cccc2c3c([nH]c12)CCCC3 | 24% (inactive)
79 | CCOc1ccc(N2C(=O)/C(=C/c3ccc(N(CC)CC)o3)C(=O)NC2=S)cc1 | 21% (inactive)
80 | Cc1c(N2C(=O)S/C(=C\c3ccccc3)C2=O)c(=O)n(-c2ccccc2)n1C | 0% (inactive)
81 | c1ccc(CCCN2CCN(Cc3cccnc3)CC2)cc1 | 5% (inactive)
82 | O=C1S/C(=C/c2ccc(F)cc2)C(=O)N1CNc1ccc(I)cc1 | 4% (inactive)
83 | O=C1CC(c2ccc(Cl)cc2)CC2=C1C(c1ccccc1F)Nc1ccccc1N2 (configuration not stated) | 0% (inactive)
84 | Cc1csc(N/N=C/c2c(F)cccc2Cl)n1 | 18% (inactive)
85 | CCc1ccc(OCCCN2CCOCC2)cc1 | 3% (inactive)
86 | COc1ccc(/C=N/c2sc(C)c(C)c2C#N)cc1 | 12% (inactive)
87 | Cc1ccccc1OCC(=O)Nc1cccc(-c2nc3cc(Cl)ccc3o2)c1C | 15% (inactive)
88 | O=C(Nc1ccc2oc(-c3ccccc3)nc2c1)c1ccc2ccccc2c1 | 19% (inactive)
89 | O=[N+]([O-])c1ccc(/C=C/C=N/Nc2nc(N3CCOCC3)nc(N3CCOCC3)n2)cc1 | 2% (inactive)
90 | CC(=O)c1ccc(-n2c(C)ccc2C)cc1 | 0% (inactive)
91 | Cc1cc([N+](=O)[O-])ccc1NC(=O)c1c(C)c(C)c(C)c(C)c1C | 10% (inactive)
92 | COc1ccc(NC(=O)/C(C#N)=C/c2cccc(O)c2)cc1 | 12% (inactive)
93 | CCOC(=O)C(=CNc1ccc(F)c(F)c1F)C(=O)OCC | 10% (inactive)
94 | CC1=C(C(=O)OC(C)C)C(c2cccc(F)c2)C2=C(CCCC2=O)N1 (configuration not stated) | 4% (inactive)
95 | COc1ccc(NC(=O)c2nn3c(C(F)(F)F)cc(-c4ccco4)nc3c2Cl)c(OC)c1 | 13% (inactive)
96 | O=C(c1c(F)cccc1F)N1CCN(c2cc(N3CCCC3)c(F)cc2[N+](=O)[O-])CC1 | 11% (inactive)
97 | COc1ccc(/C=C(C(=O)O)/C(C)=C/C(=O)O)c(OC)c1 | 7% (inactive)
